Screening data (PubChem)
TDP1 block – inhibitors of human tyrosyl-DNA phosphodiesterase TDP1; Potency, µM (top dose mostly 130 µM), without a hit: top-dose activity change, negative = inhibition, usual class: inhibitors; actives 0.28% (n = 350,000); Q9NUW8; recombinant TDP1, AlphaScreen DNA substrate cleavage; also: potency is read from the fitted curve at half-maximal effect; % is scaled to controls: 0 for no effect and ±100 for the full control effect; nearly all actives have a fitted effect of over 40% in size
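Signal: AlphaScreen proximity between streptavidin donor and anti-FITC acceptor beads on intact substrate. Reaction: Tdp1 1 nM, substrate 15 nM final, 5 min RT after 15 min compound preincubation.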
CtBP-E1A blk – inhibitors of CtBP/E1A interaction; AlphaScreen GST-E1A/His-CtBP binding, 1536-well; active compounds read low; activity change, % (no concentration beside the values); actives 0.49% (n = 340,000); in the data active = activity change below about -65%; inconclusive = mostly about -30% to -63%; also: % is scaled to controls: 0 for no effect and ±100 for the full control effect
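In 5 uL wells, 23 nL compound meets equimolar GST-E1A and His-CtBP (5X stock 125 nM each) for 2 h, 37 °C. Beads (5X, 50 ug/mL) then 1 h, 37 °C, dark.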
Six1-Eya2 inh – inhibitors of human Six1/Eya2 interaction | AID 651725 | Q15475+O00167 | activity change, % (test concentration not listed) | actives 0.56% (n = 360,000) | AlphaScreen GST-Six1/His-Eya2 binding, biochemical; active compounds read low; in the data active = activity change below about -65%; inconclusive = mostly about -30% to -63%; also: % is scaled to controls: 0 for no effect and ±100 for the full control effect
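GST-Six1 + His-Eya2 (5X stock: 250/500 nM); Tris pH 8.0, 300 mM NaCl, 0.05% BSA, 0.02% Tween 20; GSH donor/Ni acceptor beads; 1 h 37 °C dark; AlphaScreen readout.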
JMJD2A Tudor inh – JMJD2A Tudor domain (human) inhibition; AlphaScreen JMJD2A-Tudor / H3K4me3 peptide binding; actives 4.4% (n = 390,000); Potency, µM (titrated, usually from 114 µM), for inactives: at the top dose activity change, negative = inhibition, actives largely listed as inhibitors; O75164; also: potency is read from the fitted curve at half-maximal effect; % is scaled to controls: 0 for no effect and ±100 for the full control effect; nearly all actives have a fitted effect of over 50% in size
HP1b chromo inh – blocks HP1-beta chromodomain binding to methylated histone tails; actives 0.56% (n = 390,000); P83916; AID 540317; Potency, µM (highest dose often 114 µM), inactives show at the top dose activity change, negative = inhibition, usual class: inhibitors; AlphaScreen HP1-beta / biotin-H3K9me3 peptide binding; also: potency is read from the fitted curve at half-maximal effect; nearly all actives have a fitted effect of over 70% in size
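HP1-beta protein (50 nM final) preincubated 30 min at room temperature with biotinylated H3(1-18)K9me3 peptide (50 nM) in PBS pH 7.4, 0.01% Tween-20, then compound added for 30 min. AlphaScreen streptavidin donor/nickel chelate acceptor beads (10 ug/mL final), 30 min dark, luminescence read.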
BAZ2B inh – blocks human BAZ2B. AlphaScreen BAZ2B-H3K14Ac peptide displacement. Q9UIF8. actives 4.4% (n = 360,000). AID 504333. Potency, µM (doses to about 114 µM), inactives show at the top dose activity change, negative = inhibition, hits mostly inhibitors; also: potency is read from the fitted curve at half-maximal effect; % is scaled to controls: 0 for no effect and ±100 for the full control effect; nearly all actives have a fitted effect of over 60% in size
Target sequence (Q9UIF8 whole entry, looked up): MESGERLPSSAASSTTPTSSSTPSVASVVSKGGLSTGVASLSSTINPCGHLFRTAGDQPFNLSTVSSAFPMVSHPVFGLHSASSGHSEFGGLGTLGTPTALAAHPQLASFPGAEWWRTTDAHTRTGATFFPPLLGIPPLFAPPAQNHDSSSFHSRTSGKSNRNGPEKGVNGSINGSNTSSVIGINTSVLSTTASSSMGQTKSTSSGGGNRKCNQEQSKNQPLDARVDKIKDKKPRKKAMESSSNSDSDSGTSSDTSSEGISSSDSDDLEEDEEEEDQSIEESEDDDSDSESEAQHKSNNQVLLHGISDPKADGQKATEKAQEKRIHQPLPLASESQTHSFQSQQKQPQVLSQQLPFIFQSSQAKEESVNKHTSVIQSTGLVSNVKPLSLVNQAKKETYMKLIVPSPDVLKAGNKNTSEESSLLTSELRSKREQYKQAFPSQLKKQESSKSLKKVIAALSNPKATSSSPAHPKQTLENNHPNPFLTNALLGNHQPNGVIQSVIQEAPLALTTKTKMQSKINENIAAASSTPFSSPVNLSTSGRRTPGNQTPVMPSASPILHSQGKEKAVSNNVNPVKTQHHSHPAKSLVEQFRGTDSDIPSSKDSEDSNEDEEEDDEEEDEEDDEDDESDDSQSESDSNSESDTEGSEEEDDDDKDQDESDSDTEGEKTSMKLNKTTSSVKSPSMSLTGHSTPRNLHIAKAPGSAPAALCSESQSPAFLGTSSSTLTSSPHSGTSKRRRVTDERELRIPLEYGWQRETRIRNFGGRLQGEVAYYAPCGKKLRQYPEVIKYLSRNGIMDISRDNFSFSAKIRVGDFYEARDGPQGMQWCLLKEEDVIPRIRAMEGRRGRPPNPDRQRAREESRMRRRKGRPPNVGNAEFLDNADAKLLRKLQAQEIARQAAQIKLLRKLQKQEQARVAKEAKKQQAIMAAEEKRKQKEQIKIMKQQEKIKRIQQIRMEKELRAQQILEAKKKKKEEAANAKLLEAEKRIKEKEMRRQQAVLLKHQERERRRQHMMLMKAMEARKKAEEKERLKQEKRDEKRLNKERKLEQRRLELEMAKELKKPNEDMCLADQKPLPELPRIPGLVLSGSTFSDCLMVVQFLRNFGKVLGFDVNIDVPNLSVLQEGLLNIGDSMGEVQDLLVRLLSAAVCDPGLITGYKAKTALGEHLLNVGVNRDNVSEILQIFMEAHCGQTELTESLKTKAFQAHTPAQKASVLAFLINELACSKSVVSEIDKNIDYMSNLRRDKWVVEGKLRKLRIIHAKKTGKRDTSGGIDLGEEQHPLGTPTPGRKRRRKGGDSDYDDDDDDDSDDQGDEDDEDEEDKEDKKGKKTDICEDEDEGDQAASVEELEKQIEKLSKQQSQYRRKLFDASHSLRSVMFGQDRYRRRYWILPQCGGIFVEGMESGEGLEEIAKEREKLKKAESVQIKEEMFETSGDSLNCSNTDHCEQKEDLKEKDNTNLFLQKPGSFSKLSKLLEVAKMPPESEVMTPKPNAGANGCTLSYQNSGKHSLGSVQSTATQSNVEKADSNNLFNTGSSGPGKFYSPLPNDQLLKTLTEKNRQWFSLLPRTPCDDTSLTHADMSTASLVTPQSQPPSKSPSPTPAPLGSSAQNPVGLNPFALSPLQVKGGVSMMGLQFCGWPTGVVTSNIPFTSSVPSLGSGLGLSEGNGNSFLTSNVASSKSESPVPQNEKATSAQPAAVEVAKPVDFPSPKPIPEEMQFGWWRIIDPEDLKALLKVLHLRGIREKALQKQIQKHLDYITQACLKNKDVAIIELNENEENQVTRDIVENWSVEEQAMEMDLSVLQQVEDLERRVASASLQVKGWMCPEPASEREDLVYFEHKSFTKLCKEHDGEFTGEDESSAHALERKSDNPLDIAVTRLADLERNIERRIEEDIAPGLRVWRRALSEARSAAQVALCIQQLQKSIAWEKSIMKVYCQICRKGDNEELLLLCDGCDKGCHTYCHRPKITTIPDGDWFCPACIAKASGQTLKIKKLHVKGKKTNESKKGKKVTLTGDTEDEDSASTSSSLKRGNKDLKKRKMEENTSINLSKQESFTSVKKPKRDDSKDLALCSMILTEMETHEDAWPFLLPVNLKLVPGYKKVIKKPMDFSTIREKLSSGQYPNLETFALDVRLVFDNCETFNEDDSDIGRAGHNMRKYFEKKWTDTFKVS
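Multi-concentration screen (max 110 uM) measuring displacement of acetylated histone H3 peptide from BAZ2B by AlphaScreen, using 50 nM protein, 50 nM peptide and 10 ug/mL streptavidin donor plus Ni-chelate acceptor beads.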
The depositor's hits bear a star; ? = inconclusive; nt = no result given; [ ] = another dose, or the depositor's remark. Shown are actives, neighbours in structure and some others; about 5.3% of the full set was active somewhere. Unless noted, calls follow the shape of the dose curve; as a rule, active = well fitted inhibition curve with a large enough effect; inconclusive = small, poorly fitted or top-dose-only effect; inactive = no such curve, though single readings can be large or run the other way.

SMILES	TDP1 block	CtBP-E1A blk	Six1-Eya2 inh	JMJD2A Tudor inh	HP1b chromo inh	BAZ2B inh
O=C(Cc1cccs1)N1CCN(c2ccc([N+](=O)[O-])cc2)CC1	6%	0	-2	-28%	5%	56µM*
O=S1(=O)c2ccccc2N(Cc2ccccc2)c2ccccc21	5%	nt	nt	-22%	?	-15%
O=C(N=Nc1c(O)[nH]c2ccccc12)c1cccc(S(=O)(=O)Nc2ccccc2Cl)c1	5%	nt	-11	28µM*	-9%	?
O=C(N1CCc2ccc(S(=O)(=O)N3CCN(S(=O)(=O)c4ccc5c(c4)OCCO5)CC3)cc2C1)C(F)(F)F	0%	nt	nt	-4%	nt	nt
CC(=O)c1ccc(NC(=O)Cn2cc(S(=O)(=O)Cc3ccccc3Cl)c3ccccc32)cc1	1%	nt	nt	-23%	15%	-6%
Cc1ccc(C)c(OCCOCCn2c(-c3ccc(Br)cc3)nc3ccccc3c2=O)c1C	nt	nt	nt	12%	58%	13%
Cc1nc(NC(=O)CN2CCOCC2)sc1C(=O)N(C)C	0%	7	13	16µM*	18%	-20%
COc1ccc(C(=O)CC(=O)C(=O)Nc2cccc(F)c2)cc1	nt	-3	1	-26%	17%	4%
CC1CCC2C(=O)N3C(CCC(C)[C@@H]3c3ccc(-c4ccco4)cc3)C(=O)N2C1c1cccc(N2CCCC2=O)c1 (stereo partly drawn)	-4%[21 µM]	nt	nt	nt	nt	nt
Cc1[nH][nH]c(=O)c1C(c1c(C)[nH][nH]c1=O)c1cn(Cc2ccc(F)cc2)c2ccccc12	8%	0	2	50µM*	?	45µM*
COC(=O)C1=C(C)N(Cc2ccccc2)C(=NCc2ccc(OC)cc2)N[C@H]1c1ccccc1	1%	-6	-11	?	-7%	?
CCOC(=O)c1noc2nc(C)n(CC(=O)NC(C)CC)c(=O)c12 (stereo not drawn)	7%	nt	nt	-3%	16%[57 µM]	3%
O=C(CNCCc1ccc(F)cc1)Nc1cc(F)ccc1F	nt	9	9	28µM*	-6%	20µM*
CN1CCC(=NNC(=O)C(=O)NC2CCCCC2)CC1	5%	10	1	?	8%	-12%
Nc1cc([N+](=O)[O-])ccc1Nc1ccc(O)cc1	10%	nt	?	56µM*	?	32µM*
O=C(Nc1nc2nccc(-c3ccccc3)n2n1)c1ccccc1	79µM*	-2	-1	-27%	94%	-5%
Oc1ccc(CN2CCCCC2)c2cccnc12	1%	-90*	-91*	8.9µM*	1%	3.2µM*
CCOc1cccc(-c2c(C(=O)N/N=C/c3ccoc3)nnn2-c2nonc2N)c1	3%	-2	-2	25µM*	-17%	79µM*
Cc1ccc(C(=O)/C=C/c2ccccc2[N+](=O)[O-])cc1	5%	4	1	?	?	?
CC1(OC(=O)c2cccs2)C(=O)C=C2C=C3CCCN3C=C2C1=O (stereo not drawn)	nt	-5	-10	56µM*	?	45µM*
C/C(CC(=O)Nc1cc(C)ccn1)=N\NC(=O)c1cccc(C)c1	-2%	-19	17	-12%	18%	89µM*
CC(=O)NS(=O)(=O)c1ccc(NC(=O)/C=C/c2ccc(C)o2)cc1	nt	1	-11	35µM*	?	-20%
COc1cc2cc3c(N)c(C(=O)Nc4sc(C)c(C)c4C#N)sc3nc2cc1OC	-14%	?	?	79µM*	?	56µM*
CCn1c(=O)c2c(O)cc(=O)oc2c2ccccc21	-9%	-15	-14	?	26%	-3%
Cc1cc(/C=N/NC(=O)c2ccncc2)c(C)n1-c1ccccc1	6%	-17	-17	-27%	2%	?
SMILES	TDP1 block	CtBP-E1A blk	Six1-Eya2 inh	JMJD2A Tudor inh	HP1b chromo inh	BAZ2B inh
CCCCNC(=S)Nc1ccc([N+](=O)[O-])cc1	1%	-3	-2	-25%	6%	-32%
CCc1cc(/C(Cc2ccccn2)=N\Nc2ccccc2)c(O)cc1O	10%	-17	7	?	?	50µM*
COC(=O)c1ccccc1NC(=O)NCCc1ccc(OC)c(OC)c1	-4%	5	-10	-21%	22%	-12%
O=C(O)C1Cc2ccccc2CN1C(=O)COc1ccc(Br)cc1 (stereo not drawn)	22µM*	1	-11	?	6%	nt
O=C(O)CSc1c2c(nc3cc(C(=O)Nc4ccc(F)c(Cl)c4)ccc13)CCC2	-4%	nt	nt	?	-1%	79µM*
Oc1c(Cl)cc(CN2CCCCC2)c2cccnc12	nt	nt	nt	nt	nt	3.5µM*
CCS(=O)(=O)n1nc(C(=O)N2CCOCC2)nc1N	4%	-3	0	89µM*	25%	?
O=[N+]([O-])c1cccc(N/N=C/c2cc([N+](=O)[O-])ccc2O)c1	4%	-10	-17	-8%	7%	-24%
COc1ccccc1C(=O)Nc1ccccc1C(=O)OCc1cc(=O)n2ccsc2n1	9%	nt	nt	-6%	26%	-17%
CCc1nnc(NC(=O)CSc2nccn2-c2cc(C)cc(C)c2)s1	5%	-23	1	-23%	10%	-34%
CCC(C)Sc1cc(-c2nc3ccccn3c2NC2CCCCC2)ccc1OC (stereo not drawn)	0%	-22	-14	79µM*	4%	?
Cc1ccc(S(=O)(=O)c2c(Nc3cc(C)ccc3C)sc(C(=O)c3ccc4c(c3)OCO4)c2N)cc1	1%	nt	nt	-30%	21%[57 µM]	?
CNC(=O)C1CCC(Cn2c(=O)c3sccc3n(Cc3ccc(F)cc3)c2=O)CC1 (stereo not drawn)	6%	nt	nt	-8%	20%	1%
COc1cc(OC)c(OC)cc1CN1CCSCC1	nt	3	-2	3.2µM*	?	79µM*
CC(Sc1nnc(Nc2ccccc2)s1)C(=O)Nc1nc(-c2ccccc2)cs1 (stereo not drawn)	-5%	-7	-13	-13%	18%	-22%
Cc1coc2c(C)c3oc(=O)c(CCC(=O)NCCCn4ccnc4)c(C)c3cc12	nt	?	?	-24%	10%	-37%
CCn1c(=O)c2c(n3c(=S)[nH]nc13)-c1ccccc1CC21CCCCC1	5%	4	-5	18µM*	-14%	-34%
O=[N+]([O-])c1cc(/C=N/O)ccc1SCc1ccccc1	3%	0	15	-16%	39%	-26%
Cc1ccc(S(=O)(=O)c2[nH]c(-c3ccccc3)nc2SCC(=O)O)cc1	-1%	nt	nt	-18%	42%	-21%
CCN(CC)c1cc(C)c2cc(NC(=O)/C=C/c3ccc(C)cc3)ccc2n1	3%	nt	nt	-18%	14%	-3%
c1csc(CNc2nc3ccccc3n2CCN2CCOCC2)c1	5%	7	2	-4%	25%	11%
O=C(OCCN1CCOCC1)C(c1ccccc1)c1ccccc1	-4%	-10	-3	?	0%	8%
CN1CCN(CC(=O)Nc2nc3ccccc3s2)CC1	nt	nt	0	28µM*	?	71µM*
